Measured potencies and affinities stand elsewhere. The source made the active and inactive calls.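 The calls were made as follows: active = viability below 70% at one or more tested doses; inactive = viability above 70% at every dose tested.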
test: Vero cell viability after compound exposure – synthesized analogs, set II, cytotoxicity control for West Nile virus antiviral project, SAR follow-up (AID 2402); conditions: Vero E6 viability, CellTiter-Glo, 72 h; series mostly up to 100 µM

Q: Which outcome does the source give for `OC1c2cc(I)ccc2N=C2CCCN21` (stereo not given) here?
A: The outcome was “inactive”.

Q: For `O=C(CSc1nc2ccccc2c(=O)n1-c1ccccc1)Nc1ccc2c(c1)CCC2`, which outcome is on record?
A: Its outcome is “inactive”.

Q: Which outcome does the source give for `COc1ccccc1NC(=O)CSc1nc2ccccc2c(=O)n1-c1ccc(F)cc1` here?
A: Its outcome is “inactive”.

Q: For `Cc1cc(OC(=O)c2c(F)cccc2F)n(Cc2ccccc2)n1`, which outcome is on record?
A: The outcome was “inactive”.

Q: Which outcome does the source give for `O=C(CSc1nc2ccccc2c(=O)n1-c1ccc(F)cc1)Nc1ccc2c(c1)OCCO2` here?
A: The outcome was “inactive”.

Q: With `COc1ccc(NC(=O)CSc2nc3ccccc3c(=O)n2-c2ccc(F)cc2)cc1` as the molecule, how does the outcome read?
A: The outcome was “inactive”.

Q: For `O=c1c2cccc(Cl)c2nc2n1CCC2`, which outcome is on record?
A: The outcome was “inactive”.

Q: Which outcome does the source give for `O=[N+]([O-])c1ccc2c(c1)C(O)N1CCCC1=N2` (stereo not given) here?
A: The outcome was “inactive”.

Q: For `Nc1ccc2nc3n(c(=O)c2c1)CCC3`, which outcome is on record?
A: Its outcome is “inactive”.

Q: Which outcome does the source give for `CC1(O)c2cc(Br)ccc2N=C2CCCN21` (stereo not given) here?
A: Its outcome is “inactive”.

Q: For `O=c1c2c(F)cccc2nc2n1CCC2`, which outcome is on record?
A: Its outcome is “inactive”.

Q: Which outcome does the source give for `CC(=O)Nc1ccc2nc3n(c(=O)c2c1)CCC3` here?
A: Its outcome is “inactive”.

Q: For `Cc1cccc2nc3n(c(=O)c12)CCC3`, which outcome is on record?
A: Its outcome is “inactive”.

Q: Which outcome does the source give for `Cc1ccc2nc3n(c(=O)c2c1)CCC3` here?
A: The outcome was “inactive”.

Q: With `Cc1cccc2c(=O)n3c(nc12)CCC3` as the molecule, how does the outcome read?
A: Its outcome is “inactive”.
